# Test results as given in PubChem BioAssay (NCATS).
# Active and inactive are the calls of the source. Entries that show only a call come without a potency. Calls come from the whole dose curve; as a rule, active = well fitted inhibition curve with a large enough effect; inconclusive = small, poorly fitted or top-dose-only effect; inactive = flat fitted curve, though single readings scatter.
# Target: DNA polymerase III PolC-type (Bacillus subtilis (strain 168)) (UniProt P13267)
# Experiment: qHTS Validation Assay for the Inhibitors of DNA Replication in Gram-Positive Bacteria (AID 485295)
# Details: Gram-positive bacterial DNA replication assay; series mostly up to 57.1 µM
# How it was run: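 Reconstituted B. subtilis Pol III holoenzyme (PolC, beta clamp, SSB, primase) preincubated with compound, then M13Gori single-stranded circular template with dNTPs/NTPs added; room temperature reaction. Stopped with EDTA/PicoGreen; dsDNA fluorescence read, EDTA as full-inhibition control.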
# Potency is the fitted concentration of half-maximal effect.
# Sequence of DNA polymerase III PolC-type (Bacillus subtilis (strain 168)) (P13267 whole entry, looked up): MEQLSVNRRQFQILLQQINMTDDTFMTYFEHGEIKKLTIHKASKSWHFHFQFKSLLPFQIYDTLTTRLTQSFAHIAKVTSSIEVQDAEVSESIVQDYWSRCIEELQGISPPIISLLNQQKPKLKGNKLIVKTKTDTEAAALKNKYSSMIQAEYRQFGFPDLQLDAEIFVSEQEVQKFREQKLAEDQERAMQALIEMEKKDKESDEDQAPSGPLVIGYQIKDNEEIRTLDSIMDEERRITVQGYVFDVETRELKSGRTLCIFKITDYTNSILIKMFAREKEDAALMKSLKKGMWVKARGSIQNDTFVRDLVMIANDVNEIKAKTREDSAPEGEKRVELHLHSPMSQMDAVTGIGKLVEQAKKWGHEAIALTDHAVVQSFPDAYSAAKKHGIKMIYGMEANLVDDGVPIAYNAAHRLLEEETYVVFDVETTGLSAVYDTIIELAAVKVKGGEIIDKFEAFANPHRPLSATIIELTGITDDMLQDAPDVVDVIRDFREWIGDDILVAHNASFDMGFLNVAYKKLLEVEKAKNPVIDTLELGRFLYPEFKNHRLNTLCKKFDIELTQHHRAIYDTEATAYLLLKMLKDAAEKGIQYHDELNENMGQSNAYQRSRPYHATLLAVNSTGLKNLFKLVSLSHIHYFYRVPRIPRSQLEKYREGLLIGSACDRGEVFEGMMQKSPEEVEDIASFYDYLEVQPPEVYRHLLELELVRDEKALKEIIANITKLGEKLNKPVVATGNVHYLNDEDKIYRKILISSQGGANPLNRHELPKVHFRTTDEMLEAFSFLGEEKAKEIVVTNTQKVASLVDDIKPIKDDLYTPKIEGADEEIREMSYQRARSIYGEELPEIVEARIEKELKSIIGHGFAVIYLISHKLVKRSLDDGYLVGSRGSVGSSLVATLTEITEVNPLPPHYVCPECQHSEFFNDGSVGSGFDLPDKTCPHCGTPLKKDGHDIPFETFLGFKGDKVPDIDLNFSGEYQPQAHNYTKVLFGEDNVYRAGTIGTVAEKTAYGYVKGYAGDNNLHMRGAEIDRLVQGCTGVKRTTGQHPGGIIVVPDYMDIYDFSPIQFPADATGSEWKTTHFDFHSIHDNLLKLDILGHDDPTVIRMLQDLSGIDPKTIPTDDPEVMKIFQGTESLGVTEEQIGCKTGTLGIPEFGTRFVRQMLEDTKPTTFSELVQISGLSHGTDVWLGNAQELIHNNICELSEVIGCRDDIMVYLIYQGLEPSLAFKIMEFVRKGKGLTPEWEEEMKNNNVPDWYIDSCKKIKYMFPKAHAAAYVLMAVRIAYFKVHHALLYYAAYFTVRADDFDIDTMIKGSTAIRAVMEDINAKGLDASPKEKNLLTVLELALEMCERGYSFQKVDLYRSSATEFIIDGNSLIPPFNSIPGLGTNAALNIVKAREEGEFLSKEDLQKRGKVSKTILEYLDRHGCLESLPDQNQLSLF
row,SMILES,Potency
1,CC(C)NCC(O)COc1cccc2ccccc12 (stereo not given),inactive
2,COc1ccccc1N1CCN(CCCCNS(=O)(=O)c2cccc3c(N(C)C)cccc23)CC1,inactive
3,O=C1NC(O)=NC1(c1ccccc1)c1ccccc1,inactive
4,O=C(Nc1cccc(C(=O)Nc2ccc(S(=O)(=O)O)c3cc(S(=O)(=O)O)cc(S(=O)(=O)O)c23)c1)Nc1cccc(C(=O)Nc2ccc(S(=O)(=O)O)c3cc(S(=O)(=O)O)cc(S(=O)(=O)O)c23)c1,11.9 µM (active)
5,CN=c1nc(-c2ccccc2)n(-c2ccccc2)s1,26.7 µM (active)
6,Cc1ccccc1CNc1ncnc2c1ncn2C1OC(CO)C(O)C1O (stereo not given),inactive
7,NC(CCCP(=O)(O)O)C(=O)O (stereo not given),inactive
8,O=c1[nH]c2cc(Cl)c(Cl)cc2[nH]c1=O,inactive
9,Fc1cccc(/C=N/N=C/c2cccc(F)c2)c1,inactive
10,O=C(/C=C/c1ccc(O)cc1)c1ccc(O)cc1O,inactive
11,CN1CCc2cc(NC(=O)Nc3cccnc3)ccc21,inactive
12,CN(C)C(N)=NCCC[C@H](N)C(=O)O,inactive
13,O=C(O)CCCC[C@@H]1CCSS1,inactive
14,O=C(O)/C=C/C(O)c1ccc(Cl)cc1 (stereo not given),inactive
15,CC(C)Cc1ccc([C@H](C)C(=O)O)cc1,inactive
16,Ic1ccc(N2CCN(Cc3c[nH]c4ncccc34)CC2)cc1,inactive
17,CC12C(=O)OC(=O)C1(C)C1CCC2O1 (stereo not given),inactive
18,CCCCN1CCC(n2c(=O)[nH]c3ccccc32)CC1,inactive
19,CC(C)(C)c1ccc(S(=O)(=O)/C=C/C#N)cc1,inactive
20,Cc1cc(NC(=O)Nc2ccc3c(ccn3C)c2)sn1,inactive
